Screens as filed in PubChem.
SKKanGAS inh: SKKanGAS growth inhibition; S. pyogenes SKKanGAS, kanamycin growth, BacTiter-Glo, 6 h; 1.3% of 300,000 active; AID 1662; inhibition, % at 7.5 µM;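 active = mean replicate score, as percent of positive control median, at least 50; inconclusive = mean below 50 but one replicate at or above 50; inactive = mean and every replicate below 50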;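 note: strain carries kanamycin resistance gene driven by streptokinase promoter and grows in 40 µg/ml kanamycin; loss of luminescence reflects streptokinase promoter inhibition or plain growth inhibition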
Calb FLC: affects C. albicans growth with fluconazole | 0.57% of 300,000 active | growth inhibition, % (no concentration beside the values) | C. albicans CaCi-2 (fluconazole-resistant clinical isolate) + fluconazole, Alamar Blue growth, 48 h;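 active = growth inhibition above about 58% in most replicates, limit read from the data, passing the limit was not always enough; inconclusive = exactly half the replicates above a set limit; inactive = most replicates below a set limit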;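 note: all wells also contain fluconazole at 8 µg/ml as a sub-toxic cotreatment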
Yeast superoxide: lowers age-related superoxide in aged yeast cells | superoxide response (% of plate mean), % at 10 µM | AID 2690 | S. cerevisiae aged cells, superoxide DHE fluorescence; hits give low values | 0.18% of 330,000 active;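 active = superoxide response under a set limit, about three screen SD below normal, cut at about 65% in these data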;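 note: yeast aged for seven days with compound at 30 °C before DHE staining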
Platelet DG rel: modulates dense granule release in human platelets; inhibition, %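 (compounds screened at 7.5 µM in platelet-rich plasma)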; human platelet-rich plasma, SFLLRN dense granule ATP release, luminescence; 0.22% of 300,000 active;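 active = mean replicate score, as percent of positive control, at or above 50; inconclusive = mean below 50 but at least one replicate at or above 50; inactive = mean and every replicate below 50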
PolyA inhibitor: blocks polyadenylation in yeast reporter cells; S. cerevisiae SKY197-pL101 polyadenylation reporter, beta-gal luminescence; efflux-impaired pdr1/pdr3 knockout yeast; score 100 = 6 SD above DMSO; activity score, % at 12 µM; 0.02% of 300,000 active;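 active = lowest replicate activity score at least 50, where 100 means six control SD above control mean; inconclusive = lowest score under 50 but half or more replicates reach 50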;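 note: yeast exposed to compound for 9 h at 30 °C; higher score means more reporter readthrough which indicates perturbed polyadenylation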
Numbers stand for hits; i = inactive; ? = inconclusive; nt = not tested or not shown; ! = repeats disagree. Most compounds without a hit are left out; they make up all but 2% or so of the library.

SMILES	SKKanGAS inh	Calb FLC	Yeast superoxide	Platelet DG rel	PolyA inhibitor
O=C(CC1NCCNC1=O)Nc1ccc(Cl)c(Cl)c1 (stereo unspecified)	i	i	i	i	i
Oc1ccc(N=Nc2ccc3c(c2)OCCO3)c2ncccc12	89	89	i	i	i
OC(CNCCc1ccc(C(F)(F)F)cc1)COc1ccc2ccccc2c1 (stereo unspecified)	i	105	i	i	i
CC(C)(C)c1nnc(NC(=O)CCS(=O)(=O)c2ccccc2)s1	i	93.3	i	i	i
O=C(Oc1ccc(Cl)c2cccnc12)c1cccc([N+](=O)[O-])c1	i	85	i	i	i
C=CCNC(=S)NNC(=O)COc1ccc(Cl)cc1Cl	i	i	i	i	i
Cc1ccccc1-c1nnc(SCC(=O)Nc2ccc3c(c2)OCCO3)n1N	i	?	i	i	i
CCc1ccc(/C=C2/SC(=S)N(CCCC(=O)Nc3ccccc3C(=O)O)C2=O)cc1	52	86	nt	i	i
O=C(CSc1nc2c(cnn2-c2cccc(Cl)c2)c(=O)[nH]1)NCCC1=CCCCC1	nt	nt	61	nt	nt
COc1cc(C(=O)Nc2ccc(-c3nc4cc(C)ccc4o3)c(O)c2)cc(OC)c1OC	103	i	i	i	i
CCCCNc1c(-c2cccc(-c3ccc(OC)cc3)c2)nc2cc(C)ccn12	nt	nt	i	nt	nt
NNC(=O)c1cc2c(N3CCC(Cc4ccccc4)CC3)ncnc2s1	i	i	i	i	i
O=C(COC(=O)Cc1ccc(S(=O)(=O)N2CCOCC2)s1)NCc1ccc(Cl)cc1	i	i	i	i	56
CC(=O)N1CCOCCOCCN(C(C)=O)CCOCCOCC1	i	102	i	i	i
Cc1cc(C)c(C(=O)COC(=O)C2CCN(c3ccc(C(F)(F)F)cn3)CC2)c(C)c1	nt	nt	i	nt	nt
COc1cccc(C(=O)NCC(=O)NCc2cc(=O)n(C)c(=O)n2C)c1	i	i	i	i	i
COc1ccc(-c2oc3ccccc3c(=O)c2OC(C)=O)cc1	i	i	i	i	i
Cc1ccc(C(=O)c2oc3nc(C)cc(C)c3c2N)cc1	i	121	i	i	i
COc1cccc(CNC(=O)c2cc(S(=O)(=O)N3CCCC3)cn2C)c1	i	i	i	57	i
Cn1ncc(C#N)c1NC(=O)C1CC(c2ccccc2Cl)=NO1 (stereo unspecified)	i	i	44	i	i
COCCN1CN(S(=O)(=O)c2ccccc2)c2nc3ccccc3nc21	i	i	i	i	i
CCOC(=O)c1cnc(-n2nc(C)cc2C)nc1NNc1nc(-c2ccccc2)cc(-c2ccccc2)n1	105	i	i	i	i
c1ccc(-c2nc3ccccn3c2NC2CCCC2)nc1	75	i	i	i	i
Cc1cccc(-c2oc3ccccc3c2C#CCCCCO)c1	75.7	i	i	i	i
O=C(O)C1Cc2ccccc2CN1C(=O)CSc1nnc2ccccn12 (stereo unspecified)	i	i	i	i	i
SMILES	SKKanGAS inh	Calb FLC	Yeast superoxide	Platelet DG rel	PolyA inhibitor
O=C(O)c1ccc(-n2cccc2/C=C2/SC(=O)N(CC(=O)N3CCCC3)C2=O)cc1	i	i	i	i	i
Cc1c(/C=N/NC(=O)c2ccc(O)cc2)c2ccccn2c1C(=O)c1ccc(F)cc1	51.9	i	i	i	i
CCOC(=O)c1sc(Nc2nc3c(F)cccc3s2)cc1C	i	i	i	i	i
O=c1[nH]c(Nc2ccc3c(c2)OCCO3)nnc1Cc1ccccc1	i	120.2	i	i	i
CC(C)c1c(C(=O)N/N=C/c2ccc3c(c2)OCO3)nnn1-c1nonc1N	i	nt	i	i	i
COc1ccc(/C=C2\Oc3cc(OCC(=O)N4CC(O)C[C@H]4C(=O)O)ccc3C2=O)cc1OC (stereo partly specified)	i	i	i	i	i
O=c1[nH]c2ccc(Cl)cc2c(-c2ccccc2)c1SC(=S)N1CCCCC1	66.4	i	i	i	i
CN(C)c1ccc(/C=C/c2cc[n+](C)cc2)cc1	i	i	i	i	i
O=C(NC(=O)c1ccccc1)Nc1ccccn1	i	i	i	82	i
OCCC1CN(Cc2cccc3nccnc23)CCN1Cc1ccc(F)cc1 (stereo unspecified)	i	i	i	i	i
O=C(Oc1ccc(-c2cnc3ccccc3n2)cc1)c1ccc(Cl)c([N+](=O)[O-])c1	74.0	i	i	i	i
COc1cc(/C=N/NC(=O)CSc2ccccn2)ccc1OC(C)C	i	i	i	i	i
Oc1c(C(Nc2ccccn2)c2cccnc2)cc(Cl)c2cccnc12 (stereo unspecified)	94.7	i	i	i	i
Cc1nn(C(C)C(=O)NCCN2CCCC2)c(=O)c2c1sc1ccccc12 (stereo unspecified)	i	i	i	i	i
NNc1cc([N+](=O)[O-])cc2c1C(=O)N(Cc1ccccc1)S2=O (stereo unspecified)	i	i	i	i	i
CC(Nc1nc(-c2ccccc2O)nc2ccccc12)c1ccccc1 (stereo unspecified)	57.9	i	i	i	i
CCOC(=O)c1cccc(N2C(N)=NC(N)=NC2(C)C)c1	91	i	i	i	i
CCSc1nnc(-c2ccc(OC)cc2)o1	i	i	i	i	i
CS/C(=N\S(=O)(=O)c1cccs1)Nc1ccc(F)c(Cl)c1	i	94.6	i	i	i
COc1ccc(OC)c(Nc2nc(NCCO)c3ccccc3n2)c1	i	i	i	i	67
CC(=O)Nc1ccccc1/C=C/c1ccc2c(C)ccc(O)c2n1	i	i	i	i	i
O=C(N/N=C/c1cccc([N+](=O)[O-])c1)c1cc(-c2ccc3c4c(cccc24)CC3)n[nH]1	i	i	i	i	i
Cc1nn(-c2ccc([N+](=O)[O-])cc2)c2c1C(c1ccc(OC(F)F)cc1)N1C(=N2)C(=O)Nc2ccccc21 (stereo unspecified)	i	87	i	i	i
O=[N+]([O-])c1ccc2c(c1)[nH]c(=S)n2-c1ccccc1	i	85	i	i	i
CCc1ccc(S(=O)(=O)/N=C2\C=C(Nc3ccc(C(=O)O)cc3)C(=O)c3ccccc32)cc1	96	i	i	i	i
SMILES	SKKanGAS inh	Calb FLC	Yeast superoxide	Platelet DG rel	PolyA inhibitor
Cc1ccccc1NC(=S)c1ccc2ccccc2n1	i	i	i	54.3	i
O=C(O)CCC(=O)Nc1nnc(C(F)(F)F)s1	nt	nt	i	nt	nt
CCOC(=O)C1=C(N)c2ccccc2CC1C1CCCC1 (stereo unspecified)	55	i	i	i	i
CCC1CCCCN1S(=O)(=O)c1ccc(NC(=O)c2nc(S(C)(=O)=O)ncc2Cl)cc1 (stereo unspecified)	51	i	i	i	i
COc1ccc2c(c1)c(CC(=O)Nc1cccc(S(N)(=O)=O)c1)c(C)n2C(=O)c1ccc(Cl)cc1	86	i	i	i	i
CSc1nc2cc(Oc3cccc(Cl)c3Cl)c(Cl)cc2[nH]1	96	nt	i	i	i
CCOC(=O)OC(C)OC(=O)[C@@H]1N2C(=O)[C@@H](NC(=O)[C@H](N)c3ccccc3)[C@H]2SC1(C)C (stereo partly specified)	nt	nt	i	nt	nt
CCn1c(=O)c(C(=O)Nc2ncccc2C)c(O)c2ccccc21	i	96.1	i	i	i
Cc1cc(C(F)F)n2nc(C(=O)Nc3sc4c(c3C#N)CCC4)nc2n1	i	i	i	i	i
CCOC(=O)C1CCN(C(=O)c2ccc3c(c2)NC(=O)/C(=C\c2ccc(C)cc2)S3)CC1	69	i	i	i	i
NNC(=O)CSc1c(-c2ccccc2)c2cc(Cl)ccc2[nH]c1=O	i	i	i	i	i
CC(=O)Nc1ccccc1/C=C/c1ccc2c(C)cc(C)c(O)c2n1	i	109	i	i	i
CC(C)[C@H](NC(=O)N1CC(=O)Nc2ccccc21)C(=O)N[C@@H](Cc1ccccc1)C(=O)O	94	i	i	i	i
O=C(CN1CCN(Cc2ccccc2)CC1)NNC(=O)c1ccccc1	nt	nt	i	nt	nt
